The text below walks through data of PubChem BioAssay (Tox21).

Results filed as inconclusive are left out. A call without a number means that no potency is given here. Calls of active or inactive are those of the source. Calls follow the shape of the dose curve; as a rule, active = well fitted cell-killing curve with a large enough effect in the repeat runs; inconclusive = weak or mixed curves, or effect the other way; inactive = flat fitted curve, though single readings scatter.
Potency is read from the fitted curve at half-maximal effect.

A short description of this test: cAMP Responsive Elements (CRE) small molecule antagonists, cell-based qHTS assay: qHTS cell viability counter screen (AID 2060913). Also: nearly all actives have a fitted effect of over 40% in size. The conditions noted are these: CRE-bla HEK293T viability, CellTiter-Glo luminescence, 5 h; series mostly up to 92.4 µM. The procedure, abridged: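 Steps: cells plated and held 18 hrs at 37 C/5% CO2; compounds and NKH477 (0.25 uM final) added; 3 hrs incubation; reporter substrate read; CellTiter-Glo added to measure cytotoxicity by luminescence.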
As for `CCN(CC)CCOC(=O)C(Cc1cccc2ccccc12)CC1CCCO1` (stereo not given), the Potency result is “inactive”.

For the compound `O=S(=O)(O)c1ccc2ccccc2c1`, the Potency result was “inactive”.

For `COc1cc(C(=S)N2CCOCC2)ccc1O`, the Potency result was “inactive”.

As for `C=C(C)C(=O)OC(C)C`, the Potency result is “inactive”.

Turning to `CC(C)(C)C(=O)C(=O)O`, the Potency result was “inactive”.

For the compound `CCC(C)C(C)=O` (stereo not given), the Potency result is “inactive”.

With `CCc1cccc(CC)c1NC(=O)CN(CC(=O)O)CC(=O)O`, the Potency entry is “inactive”.

For `CCCC(=O)OCC`, the Potency entry was “inactive”.

Turning to `COC(=O)C1=C(C)NC(C)=C(C(=O)OCCN(C)Cc2ccccc2)C1c1cccc([N+](=O)[O-])c1` (stereo not given), the Potency result was “inactive”.

In the case of `FC(F)(F)c1ccccc1Cl`, the Potency entry was “inactive”.

On to `O=C1CC2(CCCC2)CC(=O)N1CCCCN1CCN(c2ncccn2)CC1`, for which the Potency result is “inactive”.

Take `CCCCCCCCCCC(=O)O`: the Potency entry was “inactive”.

`CCC(=O)OC(C)(C)C1CC=C(C)CC1` (stereo not given): the Potency entry was “inactive”.

In the case of `OC[C@H]1O[C@H](O[C@]2(CCl)O[C@H](CCl)[C@@H](O)[C@@H]2O)[C@H](O)[C@@H](O)[C@H]1Cl`, the Potency entry was “inactive”.

In the case of `CC/C(=C(\c1ccc(O)cc1)c1ccc(OCCN(C)C)cc1)c1ccccc1`, the Potency was 68.7 µM (active).

Consider `CCO[Si](CCCN=C=O)(OCC)OCC`, for which the Potency entry was “inactive”.

Turning to `O=C(c1ccccc1)c1cccc(O)c1`, the Potency entry is “inactive”.

Take `COc1ccc2cc(CCC(C)=O)ccc2c1`: the Potency result is “inactive”.

On to `CCCCC/C=C\C=C\C(=O)OCC`, for which the Potency entry is “inactive”.

For `CCCCCCCCCCCC(=O)NCCCN(C)C`, the Potency is 61.1 µM (active).

For the compound `[O]=[Mo](=[O])=[O]`, the viability change, negative = cytotoxic is 13.7% [at 18.9 µM] (inactive).

With `NS(=O)(=O)c1cc2c(cc1Cl)NCNS2(=O)=O`, the Potency result was “inactive”.

`CC(C)(CO)C(O)C(=O)NCCCO` (stereo not given): the Potency entry is “inactive”.

With `COCC(O)CO` (stereo not given), the Potency entry was “inactive”.

On to `CC(=O)Nc1ccc(S(N)(=O)=O)cc1`, for which the Potency entry is “inactive”.

Take `CCN(CC)CC`: the Potency entry is “inactive”.

As for `CC(C)(C)OC(=O)c1ccccc1C(=O)O`, the Potency entry is “inactive”.

As for `CN(C)CCCOc1nn(Cc2ccccc2)c2ccccc12`, the Potency result was “inactive”.

Consider `Cn1c(N)nc2nc[nH]c2c1=O`, for which the Potency entry is “inactive”.

For `C=C(C)C1CCC(C)CC1O` (stereo not given), the Potency result was “inactive”.

Regarding `CCCCNC(=S)NCCCC`, the Potency result is “inactive”.

On to `C[C@H]1O[C@@H](O[C@H]2[C@@H](O)C[C@H](O[C@H]3[C@@H](O)C[C@H](O[C@H]4CC[C@@]5(C)[C@H](CC[C@@H]6[C@@H]5C[C@@H](O)[C@]5(C)[C@@H](C7=CC(=O)OC7)CC[C@]65O)C4)O[C@@H]3C)O[C@@H]2C)C[C@H](O)[C@@H]1O`, for which the Potency is 0.0632 µM (active).

As to `O=S(c1cc(Cl)cc(Cl)c1O)c1cc(Cl)cc(Cl)c1O`, the Potency result was “inactive”.

`CCC(=O)OC(C)c1ccccc1` (stereo not given): the Potency entry is “inactive”.

Consider `CN1CCC(Nc2ncc3ncnc(Nc4ccc(F)c(Cl)c4)c3n2)CC1`, for which the Potency entry was “inactive”.

Consider `Nc1ccc2c(c1)CN1C(=O)c3ccccc3C1=N2`, for which the viability change, negative = cytotoxic was -16.9% [at 18.9 µM] (inactive).

Consider `CC(C)NC[C@@H](O)COc1cccc2ccccc12`, for which the Potency result is “inactive”.

Take `O=C[C@H](O)[C@H](O)[C@H](O)CO`: the Potency result is “inactive”.

As to `CCCCCCCCC=O`, the Potency result was “inactive”.

`CC(C)OC(=O)C(C)(C)Oc1ccc(C(=O)c2ccc(Cl)cc2)cc1`: the Potency result was “inactive”.
